High-throughput results deposited in PubChem BioAssay by National Center for Advancing Translational Sciences (NCATS).
LT uptake inh: blocks cellular internalization of anthrax lethal toxin. Cells, anthrax lethal toxin internalization, FRET ratio (460/530). hit rate 0.67% among 70,000. AID 912. Potency, µM (titrated, usually from 40 µM), for inactives: at the highest dose activity change, negative = inhibition, usual class: inhibitors; further: on the % scale 0 is the no-effect control and ±100 the full control effect; nearly all actives have a fitted effect of over 50% in size
AmpC det inh: inhibitors of E. coli AmpC beta-lactamase with detergent | hit rate 0.09% among 71,000 | Potency, µM (top dose mostly 28.7 µM), inactives show at the highest dose activity change, negative = inhibition | purified AmpC, nitrocefin hydrolysis with detergent | AID 584; active means well fitted curve in the direction sought with a large enough effect; inconclusive means small, poorly fitted or top-dose-only effect; further: on the % scale 0 is the no-effect control and ±100 the full control effect
Target sequence (P00811 whole entry, looked up): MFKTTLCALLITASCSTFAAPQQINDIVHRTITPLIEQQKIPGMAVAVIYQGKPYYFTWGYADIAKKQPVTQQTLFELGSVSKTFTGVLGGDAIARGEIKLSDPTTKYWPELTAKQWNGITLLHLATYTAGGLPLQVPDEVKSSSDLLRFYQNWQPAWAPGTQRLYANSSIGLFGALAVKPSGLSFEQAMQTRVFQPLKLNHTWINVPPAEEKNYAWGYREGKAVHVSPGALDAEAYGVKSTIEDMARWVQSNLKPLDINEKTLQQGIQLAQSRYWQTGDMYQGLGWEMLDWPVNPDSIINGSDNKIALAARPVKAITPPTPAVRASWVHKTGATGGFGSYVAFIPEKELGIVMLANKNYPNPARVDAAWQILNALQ
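E. coli AmpC (5.3 nM) in 20 mM phosphate pH 7.0 with 0.01% Triton X-100, preincubated 15 min RT with compound; nitrocefin (2 uL of 800 uM stock) hydrolysis followed by 480 nm absorbance every 20 s over 4 min.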
AmpC nodet inh: AmpC beta-lactamase inhibition, detergent-free assay; P00811; AmpC nitrocefin hydrolysis, absorbance 480 nm, no detergent; Potency, µM (titrated, usually from 28.7 µM), for inactives: top-dose activity change, negative = inhibition; hit rate 1.8% among 71,000; further: % of control where 0% means no effect
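AmpC in 20 mM phosphate buffer pH 7.0 was preincubated 15 min at room temperature with compounds. Nitrocefin (800 uM stock) was then added and hydrolysis followed at 480 nm every 20 s for 4 min.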
SmPrx2 inh: blocks S. mansoni peroxiredoxin 2 enzymatic activity; S. mansoni Prx2 activity coupled to TGR/GSH (TGR is thioredoxin glutathione reductase), NADPH fluorescence loss, qHTS; Potency, µM; hit rate 0.07% among 65,000; AID 448
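qHTS, coupled TGR/Prx2 format; 15 min compound preincubation at RT; reaction started with H2O2 (2.5 mM aliquot); kinetic NADPH fluorescence decrease, ex 365/em 450 nm.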
* hit, by the source's call; ? = inconclusive; . = no result given; [ ] = remark or other dose. The list is not random: actives were taken first. Their share in the collection is about 2.4%. Unless noted, the call rests on the fitted dose curve. Potency means the concentration at half of the fitted maximal effect.

SMILES	LT uptake inh	AmpC det inh	AmpC nodet inh	SmPrx2 inh
Cc1cc(N2CCC(N(C)C3CCCC3)CC2)nc2cc(O)ccc12	3.2µM*	14%	27%	>57
CCOC(=O)Cc1csc(-n2sc3ccccc3c2=O)n1	3.2µM*	9%	6%	>57
O=C(CC1CCCCC1)N1CCN(c2ccccn2)CC1	-3%	-3%	17%	>57
Cc1ccc(S(=O)ON2CCC(C(=O)O)(c3ccccc3)CC2)cc1 (configuration not stated)	-4%[8 µM]	-4%[5.75 µM]	-8%[5.75 µM]	>57
CCOC(=O)C1CCN(C(=O)CN(c2ccc(OC)cc2)S(=O)(=O)c2c(C)noc2C)CC1	2%	5%	102%	>57
CCCCNC(=O)Cn1c(=O)n(C)c2ccccc21	-12%	9%	4µM*[single pt active]	>57
COc1ccc2cc(C(=O)CCC(=O)O)ccc2c1	-4%[8 µM]	-6%[5.75 µM]	0%[5.75 µM]	>57
CSc1nc(-c2ccco2)nn1C(=O)c1ccco1	-12%	10%	2.5µM*[single pt active]	>57
COCCNC(=O)CS(=O)Cc1nc(-c2ccc(OC)cc2)oc1C (configuration not stated)	-6%	12%	3.2µM*	>57
O=C(Cn1c(=O)oc2cc(S(=O)(=O)N3CCCCCC3)ccc21)NC1CCCCC1	-16%	11%	4µM*[single pt active]	>57
CCOC(=O)N1CCC(NC(=O)c2ccc(CS(=O)(=O)c3ccccc3C)o2)CC1	-3%	11%	4µM*[single pt active]	>57
CCOc1ccc2nc(NC(=O)CN3CCC(n4nnc5cc(F)ccc54)CC3)sc2c1	13µM*	-5%	52%	>57
CC1CCCCN1CCn1cnc2c([nH]c3ccccc32)c1=O (configuration not stated)	1%	13%	4µM*[single pt active]	>57
COc1ccccc1C[C@@H](Cc1nc2ccccc2[nH]1)c1nc2ccccc2[nH]1	?	1%	-11%	>57
O=C(NC1CCCCC1)NC1CCN(S(=O)(=O)c2ccc3c(c2)OCCO3)CC1	?	13%	10µM*[single pt active]	>57
COc1ccc(C(c2c(O)ccc3ccccc23)N2CCOCC2)c(OC)c1 (configuration not stated)	6.3µM*	12%	77%	>57
COC(=O)[C@@H]1C[C@H]1[C@@H](NC(=O)OCc1ccccc1)c1ccccc1	9%	-2%	21%	>57
CCN1C(=O)[C@@H]2[C@H]3C(=CC[C@@H]2C1=O)C1(OCCCO1)[C@H]1O[C@@H]1[C@H]3O	-6%[8 µM]	.	.	.
CC1CCN(c2nnc(N3CCC(C)CC3)c3ccccc23)CC1	-5%	12%	3.2µM*[single pt active]	>57
CNc1nc(-c2cccc(NS(C)(=O)=O)c2)nc2ccccc12	4%	14%	2%	>57
CCOC(=O)C1C2C=CC3(CN(c4ccc(Cl)c(F)c4)C(=O)C13)O2 (configuration not stated)	14%	10%	2µM*[single pt active]	>57
O=C(NCCN1CCCCCC1)c1ccc(CS(=O)(=O)c2ccc(Br)cc2)o1	?	8%	4µM*[single pt active]	>57
Cc1cc(C)cc(NS(=O)(=O)c2ccc3[nH]cc(C(=O)NCc4ccco4)c(=O)c3c2)c1	?	-2%	13µM*[single pt active]	>57
CCCC1C(c2ccco2)NC(c2ccco2)CC1(C)O (configuration not stated)	10µM*	-3%	-10%	>57
CN1CCC[C@H](C(=O)OCC(=O)[C@]2(O)CC[C@@H]3[C@H]4CCC5=CC(=O)CC[C@@]5(C)[C@H]4[C@@H](O)C[C@]32C)C1	10%[8 µM]	-3%[5.75 µM]	34%[5.75 µM]	>57
SMILES	LT uptake inh	AmpC det inh	AmpC nodet inh	SmPrx2 inh
CCOc1ccc(NC(=O)c2nnn(CC(=O)Nc3ccccc3OC)c2N)cc1	-2%	5%	12%	>57
O=S(=O)(NCCO)c1cc[c]([Sb](=[O])([OH])[OH])cc1	-4%[8 µM]	1%[5.75 µM]	-11%[5.75 µM]	>57
COc1ccc(OC)c(C2CC(=O)N3CN(c4ccc(C)c(Cl)c4)CSC3=C2C#N)c1 (configuration not stated)	-15%	11%	-8%	>57
COc1ccc(NC(=O)CCCN2C(=O)C3C4C=CC(C4)C3C2=O)c(OC)c1 (configuration not stated)	3%	6%	21%	>57
CCOC(=O)c1cnc2c(C#N)c(C)nn2c1C	-5%	-5%	-7%	>57
CN1CC[C@@]2(CCN3CCc4c(oc5ccccc45)[C@@H]3C2)N(C)C1=O	9%	0%	50%	>11
O=S(=O)(Nc1nccs1)c1cc(Cl)ccc1Cl	2%	-5%	10µM*[single pt active]	>57
O=C(Cc1cccs1)Nc1nnc(CCc2ccccc2)s1	-3%	-3%	-23%	>57
Cc1cc(C)nc(NS(=O)(=O)c2ccc(NC(=O)Cn3c(=O)oc4ccccc43)cc2)n1	-4%	14%	4µM*[single pt active]	>57
CCn1c(SCc2ccc(OC)cc2)nnc1-c1ccncc1	13µM*	-5%	58%	>57
O=C(NCc1ccc2c(c1)OCO2)c1cccc(C(=O)NCc2ccc3c(c2)OCO3)c1	?	0%	?	.
O=C(O)c1ccc(C2SCC(=O)N2Cc2ccccc2)cc1 (configuration not stated)	-16%	5%	-8%	>57
CC(=O)OCC1=C(C(=O)[O-])N2C(=O)[C@@H](NC(=O)CCC[C@@H](N)C(=O)[O-])[C@@H]2SC1.[Zn+2]	1%	-1%	1%	>57
COc1cccc(-c2ccc3ncnc(N4CCOCC4)c3c2)c1	-30%	10µM*	?	>57
O=C(NCCCN1CCCC1)c1ccc(CS(=O)(=O)c2ccc(Br)cc2)o1	-13%	13%	4µM*[single pt active]	>57
Cc1ccc(NC(=O)CC2Oc3ccc(C)cc3NC2=O)cc1 (configuration not stated)	-6%	10%	-15%	>57
COc1ccc(CN2C(=O)C3C4C=CC(C4)C3C2=O)cc1 (configuration not stated)	3%	-3%	0%	>57
COc1cccc(-c2nc(NCc3ccccc3OC)c3ccccc3n2)c1	13µM*	10%	0%	>57
Cc1nonc1NC(=O)CSc1nc(C2CCCCC2)nc2ccccc12	?	-2%	-13%	>57
CC1=C(C(=O)Nc2ccccc2)C(c2ccco2)C(C#N)=C(SCc2ccccc2)N1 (configuration not stated)	?	9%	5µM*	.
CO[C@@H](C)[C@](O)(C(=O)OC1=CCN2CC[C@H](O)[C@H]12)C(C)C	-16%	-3%	-3%	>57
COc1cccc(-c2ccc3ncnc(N(C)Cc4ccco4)c3c2)c1	?	10µM*	6.3µM*	>57
N[C@H](CS(=O)O)C(=O)O	-3%	2%	6%	>57
O=C(C1CC(c2ccc(F)cc2)=NO1)N1CCN(c2ccccc2)CC1 (configuration not stated)	-15%	12%	4µM*[single pt active]	>57
O=C(Nc1nc(-c2ccc(S(=O)(=O)N3CCCCCC3)cc2)cs1)c1cccs1	?	-3%	7.9µM*	>57
SMILES	LT uptake inh	AmpC det inh	AmpC nodet inh	SmPrx2 inh
N[C@@H](C(=O)O)[C@H](O)C(=O)O	0%	-3%	-2%	>57
C[C@@H]1O[C@@H](n2cc(F)c(=O)[nH]c2=O)[C@H](O)[C@@H]1O	?	-4%	9%	>57
Cn1cc(Cl)c(C(=O)N(Cc2ccccc2)c2ccccn2)n1	5%	21%	4µM*[single pt active]	>57
O=C(c1ccccc1)c1cn(CC(=O)N2CCCC2)c2ccccc12	10%	16%	4µM*[single pt active]	>57
O=c1cc(-c2cccc(O)c2O)oc2ccccc12	-15%	-4%	4%	>26
O=C(NCc1ccc2c(c1)OCO2)c1ccc(CS(=O)(=O)c2ccc(Br)cc2)o1	?	16%	4µM*[single pt active]	>57
